The record followed here is ChEMBL document CHEMBL4888484, “Replenishing the malaria drug discovery pipeline: Screening and hit evaluation of the MMV Hit Generation Library 1 (HGL1) against asexual blood stage Plasmodium falciparum ,using a nano luciferase reporter read-out” (2022).

About 540 (0.36%) of roughly 150,000 compounds showed an effect of 50% or more. What follows is part of a selection rich in strong results, with near analogues and random picks from the rest.

The assay deals with Plasmodium falciparum. The experiment in a line: Primary screen in NF54 nanoGlo assay, in single point, at 2uM, 72h; a lower Z score goes with more inhibition. Type of assay: functional, Erythrocyte. The settings on record: timepoint 72 hour.
As a reminder, the % Inhibition is the drop in the measured response relative to a control, in per cent. `O=C(Cn1nnc2ccccc21)N(Cc1ccccc1)C1(C(=O)Nc2ccc3c(c2)OCO3)CCCCC1`: the “% Inhibition” value came out at 50% and the Z score is listed as -5.71.

Take `O=C(CN1C=CCC=C1c1nc(-c2ccc(Br)cc2)cs1)c1ccccc1`: the “% Inhibition” value is 65% and the Z score is given as -4.25.

`COc1cccc([C@H]2C[C@H](N(C)C(=O)CCCC(F)(F)F)C2)c1`: the “% Inhibition” value stood at 5% and the Z score is -0.72.

For `O=C1C[C@@H](c2ccccc2)N(Cc2ccncc2)CCCNCCN1`, the “% Inhibition” value was -9% and the Z score is recorded as 1.07.

For the compound `CN(CC(=O)NCCCc1ccco1)c1nnc(N2CCCC2=O)s1`, the “% Inhibition” value is -11% and the Z score amounted to 2.07.

In the case of `COc1nccnc1NCC1(N(C)C)CCCCC1`, the “% Inhibition” value is 2% and the Z score was -0.41.

For the compound `Cc1ccsc1CN(Cc1ccccc1)C(=O)CN(C(=O)C1CCCC1)C1CCCCC1`, the “% Inhibition” value was -2% and the Z score is reported as 0.35.

`CCOCC1CCN(CCc2ccc3c(c2)CCO3)CC1`: the “% Inhibition” value is -4% and the Z score came to 0.71.

For the compound `Oc1ccc2ncccc2c1[C@@H](Nc1ccccn1)c1cccc(Cl)c1`, the “% Inhibition” value was 34% and the Z score was -3.9.

As to `C[C@]1(c2cnccn2)NC(=O)N(Cc2cc(F)ccc2OC(F)F)C1=O`, the “% Inhibition” value was -4% and the Z score worked out at 0.57.

In the case of `O[C@@H](CNCCCn1ccnc1)COc1ccc(Cl)cc1Cl`, the “% Inhibition” value is given as 26% and the Z score is given as -2.66.

Turning to `CC1(C)C2CCC1(C)C(OC(=O)CN1CCCCCC1)C2` (configuration not stated), the “% Inhibition” value is recorded as 0% and the Z score is -0.02.

As to `COC(=O)c1ccccc1NC(=O)C[C@@H]1Nc2cccc3cccc(c23)NC1=O`, the “% Inhibition” value is -5% and the Z score worked out at 0.52.

Consider `CC(=O)c1ccc(NC(=O)c2cc3n(n2)CCCO3)cc1`, for which the “% Inhibition” value is given as -7% and the Z score is on record as 1.13.

As to `Cc1ccc(CN2CCN([C@H]3CCN(Cc4ccccc4)C3)CC2)nn1`, the “% Inhibition” value is recorded as 6% and the Z score was found to be -0.85.

As to `Cc1ccc(-c2nnc(-c3nc(NCc4ccc(F)cc4)c4ccccc4n3)o2)cc1`, the “% Inhibition” value was -11% and the Z score is 2.05.

With `CN1CCC(N2CCC(CN(Cc3ccncc3)Cc3c(F)cccc3Cl)CC2)CC1`, the “% Inhibition” value was 98% and the Z score was -9.12.

Turning to `Cc1cc(-c2ccccc2)[n+]2ccccc2n1`, the “% Inhibition” value is on record as -15% and the Z score was found to be 2.36.

Turning to `COc1cc(Cl)c(C)cc1NC(=O)c1cnn[nH]1`, the “% Inhibition” value was -17% and the Z score is recorded as 3.31.

In the case of `Oc1cccc(CN[C@H]2CCCc3occc32)c1Cl`, the “% Inhibition” value is 78% and the Z score is on record as -12.81.

Turning to `CCOc1ccc(-c2nc(Cn3ccnn3)co2)cc1`, the “% Inhibition” value was -6% and the Z score is recorded as 1.08.

On to `CC1CCN(Cc2ccc(-c3ncnn3C(C)(C)C)o2)CC1`, for which the “% Inhibition” value stood at -6% and the Z score is 1.14.

For the compound `Cn1cc([C@@H]2CCCN2Cc2nccn2Cc2ccccc2)cn1`, the “% Inhibition” value was -5% and the Z score is 0.74.

Consider `Cc1ccc([N+]2=C3CCCCCN3C[C@]2(O)c2ccc(OC(F)F)cc2)cc1`, for which the “% Inhibition” value is on record as -12% and the Z score came to 1.97.

Consider `Cc1cc(CS(=O)(=O)[C@@H](C)C(=O)NCc2ccccc2)on1`, for which the “% Inhibition” value was -12% and the Z score is given as 2.41.

As to `O=C(NCCN1CCCC1)c1ccc(-c2c(-c3ccc(F)cc3)ncn2C2CCCC2)o1`, the “% Inhibition” value is recorded as 5% and the Z score stood at -0.8.
